“And” between values parts separate entries of the source, which are not always exact repeats. Equal values may be shown once. This is part of a sample that, as a whole, favours compounds with a hit. Of some 83,000 tested, about 20% had one in any assay.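 Method: cells in 96-well plates; compound added at one concentration; 48 h incubation; percent growth measured; values under 10 scored active.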 The source made the active and inactive calls.
Key:
Experiment in all cases: NCI-60 one-dose screen, 48 h (100 = growth as untreated, 0 = no growth, -100 = all killed)
MOLT-4 leukemia = conditions: 10 µM
SR leukemia = conditions: 10 µM
RPMI-8226 leukemia = conditions: 10 µM
OVCAR-8 ovarian = conditions: 10 µM
OVCAR-5 ovarian = conditions: 10 µM
OVCAR-4 ovarian = conditions: 10 µM
SK-OV-3 ovarian = conditions: 10 µM
IGROV1 ovarian = conditions: 10 µM
OVCAR-3 ovarian = conditions: 10 µM
HS 578T breast = conditions: 10 µM
NCI/ADR-RES ovarian = conditions: 10 µM
T-47D breast = conditions: 10 µM
BT-549 breast = conditions: 10 µM
MDA-MB-435 melanoma = conditions: 10 µM
SW-620 colon = conditions: 10 µM
MCF7 breast = conditions: 10 µM unless noted
HCT-116 colon = conditions: 10 µM
HCC-2998 colon = conditions: 10 µM
KM12 colon = conditions: 10 µM

Compound	growth (MOLT-4 leukemia)	growth (SR leukemia)	growth (RPMI-8226 leukemia)	growth (OVCAR-8 ovarian)	growth (OVCAR-5 ovarian)	growth (OVCAR-4 ovarian)	growth (SK-OV-3 ovarian)	growth (IGROV1 ovarian)	growth (OVCAR-3 ovarian)	growth (HS 578T breast)	growth (NCI/ADR-RES ovarian)	growth (T-47D breast)	growth (BT-549 breast)	growth (MDA-MB-435 melanoma)	growth (SW-620 colon)	growth (MCF7 breast)	growth (HCT-116 colon)	growth (HCC-2998 colon)	growth (KM12 colon)
COC1CC2C=C(C)/C=C/C=C/C(=O)NC(c3ccccc3)C/C=C/CCC(O)CC(=O)C2=C1O (centres undefined)	-59.5% (active)	2.86% (active)	-40.8% (active)	-69.1% (active)	-95.6% (active)	-78.4% (active)	-91.4% (active)	-90.2% (active)	-83.9% (active)	-51.4% (active)	-44.5% (active)	-65.5% (active)	-98% (active)	-90.5% (active)	-75.9% (active)	-68.8% (active)	-96.7% (active)	-53% (active)	-76.1% (active)
Oc1ccccc1-c1ccccc1	90.1% (inactive) and 93.8% (inactive)	92% (inactive) and 87.9% (inactive)	98.7% (inactive) and 93.2% (inactive)	100% (inactive) and 98% (inactive)	105% (inactive) and 109% (inactive)	108% (inactive) and 104% (inactive)	92.2% (inactive) and 102% (inactive)	97.9% (inactive) and 107% (inactive)	103% (inactive) and 116% (inactive)	104% (inactive) and 120% (inactive)	99.9% (inactive) and 110% (inactive)	94% (inactive)		107% (inactive) and 111% (inactive)	109% (inactive) and 103% (inactive)		109% (inactive) and 96.6% (inactive)	92.7% (inactive)	102% (inactive) and 109% (inactive)
COc1cc([C@@H]2c3cc4c(c(O)c3C[C@H]3COC(=O)[C@@H]32)OCO4)cc(OC)c1OC	-30.2% (active)	-3.92% (active)	-53.3% (active)	16.4% (inactive)	32.8% (inactive)	49.9% (inactive)	-0.464% (active)	-32.1% (active)	-48.9% (active)	-10.6% (active)	-28.9% (active)		-12.9% (active)	-19.6% (active)	15.9% (inactive)	8.86% (active)	-38.4% (active)	-54.8% (active)	0.358% (active)
O=[N+]([O-])/C=C/c1ccc(Cl)cc1[N+](=O)[O-]	2.69% (active)	4.94% (active)	-11.3% (active)	17.8% (inactive)	75.2% (inactive)	10% (active)	99.2% (inactive)	17.8% (inactive)	-31.5% (active)	-6.61% (active)	32.1% (inactive)	-6.41% (active)		76.8% (inactive)	-90.2% (active)	-69.2% (active)	-100% (active)	105% (inactive)	29.1% (inactive)
O=[N+]([O-])/C=C\c1ccc2c(c1)OCO2	75.9% (inactive)	34.4% (inactive)	10.2% (inactive)	89.9% (inactive)	91.5% (inactive)	76.9% (inactive)	101% (inactive)	27.6% (inactive)	85.7% (inactive)	87.4% (inactive)	98.5% (inactive)	75.3% (inactive)		-14.8% (active)	43.2% (inactive)	-10.9% (active)	-20% (active)	52.6% (inactive)	38.3% (inactive)
CN(CCCl)c1ccc(/C=C/C2=[N+](C)c3ccccc3C2(C)C)cc1	-13.1% (active)	12.3% (inactive)	10.6% (inactive)	13.1% (inactive)	70.8% (inactive)	37.6% (inactive)	-3.38% (active)	35.1% (inactive)	-10.6% (active)	60.1% (inactive)	105% (inactive)		20.7% (inactive)	12% (inactive)	19.8% (inactive)		7.48% (active)	26% (inactive)	12.6% (inactive)
CC/C(=C/c1ccc(OC)cc1OC)[N+](=O)[O-]	6.34% (active)	2.47% (active)	-7.24% (active)	18.4% (inactive)	35.9% (inactive)	93.7% (inactive)	124% (inactive)	39.6% (inactive)	58.7% (inactive)	77.6% (inactive)	41.8% (inactive)	-12.9% (active)	37.1% (inactive)	46% (inactive)	-20.1% (active)	0.465% (active)	-58.8% (active)	102% (inactive)	25.5% (inactive)
[Cl][Hg][c]1ccc2ccccc2c1	-1.79% (active)	-38% (active)	-11.1% (active)	-43.9% (active)	-13.7% (active)	-89.7% (active)	2.89% (active)	-76.6% (active)	-97.8% (active)	2.36% (active)	63.9% (inactive)	-56.8% (active)	-99% (active)	-76.2% (active)	-92.4% (active)	-61.5% (active)	-100% (active)	-49% (active)	1.74% (active)
COS(=O)(=O)c1ccccc1	85.4% (inactive)	71.1% (inactive)	89.9% (inactive)	101% (inactive)	104% (inactive)	110% (inactive)	101% (inactive)	120% (inactive)	110% (inactive)	110% (inactive)	107% (inactive)		107% (inactive)	108% (inactive)	108% (inactive)	99.5% (inactive)	102% (inactive)	101% (inactive)	104% (inactive)
[Cl][Hg][c]1ccc(Cl)s1	-11.5% (active)	-17.1% (active)	18.5% (inactive)	60% (inactive)	28.2% (inactive)	11.2% (inactive)	98.2% (inactive)	26.2% (inactive)	-78.7% (active)	59.1% (inactive)	57.1% (inactive)	-68.5% (active)	14.2% (inactive)	4.96% (active)	-26.9% (active)		15.8% (inactive)	111% (inactive)	91.1% (inactive)
COc1cc2c(cc1OC)C13CCN4CC5=CCOC6CC(=O)N2C1C6C5CC43 (centres undefined)	109% (inactive) and 86.6% (inactive)	82% (inactive)	56.5% (inactive)	99.7% (inactive) and 113% (inactive)	98.2% (inactive) and 83.9% (inactive)	113% (inactive) and 102% (inactive)	101% (inactive) and 114% (inactive)	106% (inactive)	115% (inactive) and 107% (inactive)	114% (inactive) and 96.4% (inactive)	116% (inactive) and 66.9% (inactive)		90.3% (inactive)	112% (inactive) and 110% (inactive)	115% (inactive) and 106% (inactive)	94.8% (inactive) and 98.6% (inactive)	99.4% (inactive) and 102% (inactive)	-56.9% (active)	101% (inactive) and 100% (inactive)
COc1ccc(/C=C\[N+](=O)[O-])cc1OC	85.7% (inactive) and 65.5% (inactive)	16.6% (inactive) and -16.1% (active)	20.7% (inactive) and -31.7% (active)	73.9% (inactive) and 75.7% (inactive)	110% (inactive) and 79.4% (inactive)	73.7% (inactive) and 80.5% (inactive)	106% (inactive) and 95.9% (inactive)	-5.78% (active) and 59.2% (inactive)	55.6% (inactive) and 37% (inactive)	71.2% (inactive) and 94.4% (inactive)	91.3% (inactive) and 86.9% (inactive)	62.8% (inactive) and 42.3% (inactive)	92% (inactive) and 70.3% (inactive)	12.3% (inactive) and 31.1% (inactive)	37.7% (inactive) and 55.6% (inactive)	12.6% (inactive) and 16.4% (inactive)	13.2% (inactive) and 0.137% (active)	61% (inactive) and 54.3% (inactive)	33.7% (inactive) and 57.2% (inactive)
COc1ccccc1[As]=[As]c1ccccc1OC (centres undefined)	-9.7% (active)	-2.26% (active)	-15.1% (active)	-83.1% (active)	-93.2% (active)	-85.1% (active)	-99.7% (active)	-76.9% (active)	-93.3% (active)	-11.6% (active)	-72% (active)	-47.2% (active)	-91.9% (active)	-73.2% (active)	-66.3% (active)		-71.3% (active)	-98.2% (active)	-81.8% (active)
CCOP(=O)(OCC)C(O)c1ccccc1Cl (centres undefined)	97.8% (inactive)	93.2% (inactive)	102% (inactive)	100% (inactive)	87.2% (inactive)	106% (inactive)	96.5% (inactive)	93.5% (inactive)	99.5% (inactive)	106% (inactive)	103% (inactive)	89.1% (inactive)		119% (inactive)	99.2% (inactive)	103% (inactive)	98.8% (inactive)	102% (inactive)	103% (inactive)
